According to PubChem BioAssay (NCATS):
“And” between values parts separate entries of the source, which are not always exact repeats. Identical values can stand only once. Inconclusive results are not listed. Where a call stands in place of a potency, no number is given. Values without a mark were called inactive. The source made the active and inactive calls. Calls come from the whole dose curve; as a rule, active = well fitted inhibition curve with a large enough effect; inconclusive = small, poorly fitted or top-dose-only effect; inactive = flat fitted curve, though single readings scatter. Where a SMILES comes first, the peptide text is derived from it. Bridges are numbered along the chain shown (N, C = ends).

Assay: P-glycoprotein substrates identified in KB-8-5-11 adenocarcinoma cell line, qHTS therapeutic library screen (AID 1346987); note: nearly all actives have a fitted effect of over 65% in size
Settings: KB-8-5-11 (P-gp overexpressing) viability, CellTiter-Glo, 72 h; series mostly up to 44.5 µM
Outline: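 Luminescence from CellTiter-Glo, read 5 min after addition, quantified survival of KB-8-5-11 (P-gp-overexpressing) cells exposed to compounds for 72 h. AC50 was derived from concentration-response curves.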
Potency is the fitted concentration of half-maximal effect.

SMILES | Potency | activity change, negative = cytotoxicity
C=Cc1ccccc1 | inactive | 
CCc1ccccc1OC[C@@H](O)CN[C@H]1CCCc2ccccc21 | 20.6 µM (active) | 
COc1cc2[nH]c(C)c(CCN3CCN(c4ccccc4)CC3)c2cc1OC | inactive | 
COCc1c(Cl)ccc2c1CC[C@H]2c1ncc[nH]1 | inactive | 
C=C1CCN([C@H](C)[C@](O)(Cn2cncn2)c2ccc(F)cc2F)CC1 | inactive | 
CC(=O)O[C@@H]1C[C@]2(C)[C@@]3(CCC4[C@@]5(C)CC[C@H](O[C@@H]6O[C@H](C(=O)O)[C@@H](O)[C@H](OC7OC(CO)C(O)C(O)[C@H]7O[C@@H]7O[C@@H](C)[C@H](O)[C@@H](O)[C@H]7O[C@@H]7OC[C@](O)(CO)[C@H]7O)[C@H]6OC6OC(CO)C(O)C(O)C6O)C(C)(C)C5CC[C@]42C)OC[C@@]12CCC(C)(C)CC23 (stereo not given in full) |  | -11.3% [at 9.29 µM]
CCC(C)[C@H]1O[C@]2(C=C[C@@H]1C)C[C@@H]1C[C@@H](C/C=C(\C)[C@@H](O[C@H]3C[C@H](OC)[C@@H](O[C@H]4C[C@H](OC)[C@H](NC(C)=O)[C@H](C)O4)[C@H](C)O3)[C@@H](C)/C=C/C=C3\CO[C@@H]4[C@H](O)C(C)=C[C@@H](C(=O)O1)[C@]34O)O2 (stereo not given in full) | 5.17 µM (active) and 18.4 µM (active) | 
OCC(O)COc1ccc(Cl)cc1 (stereo not given) | inactive | 
O=C(O)[C@@H](O)[C@H](O)[C@H](O)[C@@H](O)C(=O)O (tested in a mixture with another compound) | inactive | 
C=C1CCC2C(C)(C(=O)O)CCCC2(C)C1CCC1=CCOC1=O (stereo not given) | inactive | 
C=C1/C(=C/C=C2\CCC[C@]3(C)[C@@H]([C@@H](C)OCCC(O)(CC)CC)CC[C@@H]23)C[C@@H](O)C[C@@H]1O | inactive | 
CC(C)Oc1ccc(-c2cnc3c(-c4ccnc5ccccc45)cnn3c2)cc1 | inactive | 
C=CCNC1=C2C[C@@H](C)C[C@H](OC)[C@H](O)[C@@H](C)/C=C(\C)[C@H](OC(N)=O)[C@@H](OC)/C=C\C=C(/C)C(=O)NC(=CC1=O)C2=O | 16.4 µM (active) | 
O=C1C(Cc2ccc(O)cc2)N2C(=O)CCN(C(=O)NCc3ccccc3)C2CN1Cc1cccc2ccccc12 (stereo not given) | inactive | 
CC[C@@H](C)[C@@H]1OC2(C=C[C@H]1C)C[C@@H]1C[C@H](C/C=C(\C)[C@H](O[C@H]3C[C@H](OC)[C@H](O[C@H]4C[C@H](OC)[C@H](NC(C)=O)[C@H](C)O4)[C@H](C)O3)[C@H](C)/C=C/C=C3\CO[C@H]4[C@H](O)C(C)=C[C@@H](C(=O)O1)[C@@]34O)O2 (stereo not given in full) | 10.1 µM (active) | 
CC1CCC/C=C/C(=O)c2c(O)cc(O)cc2CC(=O)O1 (stereo not given) | 5.8 µM (active) | 
C/C=C\NC(=O)C1NC(=O)C(CC(N)=O)NC(=O)C(NC(=O)C(=O)C(C)CC)Cc2ccc(O)c(c2)-c2cccc3c2NC(=O)C3(O)C1O (stereo not given) | inactive | 
CCCN(CC)C(CC)C(=O)Nc1c(C)cccc1C (stereo not given) | inactive | 
CCN(CC)CCCS(=O)(=O)N[C@H](CCc1ccccc1)c1nc(Cc2ccc(Br)cc2)no1 | 23.1 µM (active) | 
C=C(C)C(=O)O[C@H]1C[C@@](C)(O)C2(O)CCC(C)(/C=C3/OC(=O)C(COC)=C31)O2 (stereo not given in full) | 6.4 µM (active) | 

SMILES | Potency | activity change, negative = cytotoxicity
C[N+](C)(CCCCCC[N+](C)(C)C1c2ccccc2-c2ccccc21)C1c2ccccc2-c2ccccc21 | inactive | 
C=C(NC(=O)C(=C)NC(=O)c1csc(C2=NC3c4csc(n4)C4NC(=O)c5csc(n5)C(C(C)(O)C(C)O)NC(=O)C5CSC(=N5)/C(=C/C)NC(=O)C(C(C)O)NC(=O)c5csc(n5)C3(CC2)NC(=O)C(C)NC(=O)C(=C)NC(=O)C(C)NC(=O)C(C(C)CC)NC2C=Cc3c(C(C)O)cc(nc3C2O)C(=O)OC4C)n1)C(N)=O (stereo not given) | inactive | 
OC(CN1CCCCC1)c1cc(-c2ccccc2)on1 (stereo not given) | inactive | 
COc1cc(C[C@@H]2NCCc3cc(O)c(O)cc32)cc(OC)c1OC | inactive | 
CNCc1cc(-c2ccccc2F)n(S(=O)(=O)c2cccnc2)c1 | inactive | 
CC(=O)N[C@H]1[C@H](O[C@H]2CC[C@@]3(C)C(CC[C@]4(C)C3CC=C3C5CC(C)(C)CC[C@]5(C(=O)O)C(O)C[C@]34C)C2(C)C)O[C@H](CO[C@@H]2O[C@H](C)[C@H](O)[C@H](O)[C@H]2O[C@@H]2OC[C@@H](O)[C@H](O)[C@H]2O)[C@@H](O)[C@@H]1O (stereo not given in full) |  | -2.51% [at 9.29 µM]
CC(=O)O[C@H]1[C@@]2(O)C[C@H](C)[C@H](OC(=O)c3ccccc3)[C@@H]2[C@@H](OC(=O)CO)[C@]2(OC(C)=O)C[C@H]3C(=O)C(C)(C)C[C@@H]3[C@@]1(C)[C@H]2OC(C)=O | inactive | 
CCC/C=C/c1cc2c(C=O)c(O)c(CC=C(C)C)cc2o1 | inactive | 
CS/C=C/C(=O)O[C@@H]1CCC2=CC(=O)C(=C(C)C)C[C@]2(C)[C@H]1C | inactive | 
C=CCC1=C[C@]2(OC)[C@H](C)[C@@H](c3ccc4c(c3)OCO4)O[C@]2(OC)CC1=O | inactive | 
NCCCC[C@H](NC(=O)[C@@H]1CCCN1C(=O)[C@@H]1CSSC[C@H](NC(=O)CNC(=O)CNC(=O)CN)C(=O)N[C@@H](Cc2ccc(O)cc2)C(=O)N[C@@H](Cc2ccccc2)C(=O)N[C@@H](CCC(N)=O)C(=O)N[C@@H](CC(N)=O)C(=O)N1)C(=O)NCC(N)=O (H-GGGCYFQNCPKG-NH2; disulfide 4-9) | inactive | 
CCC(C)c1ccc(NC(=O)Cn2cnc3c2c(=O)n(C)c(=O)n3C)cc1 (stereo not given) | inactive | 
C/C=C(/CC[C@@H](C)[C@H]1CC[C@H]2C3=CC[C@H]4[C@H](C)[C@@H](O)CC[C@]4(C)[C@H]3CC[C@]12C)C(C)C | inactive | 
O=C(Nc1nc2cc(C(F)(F)F)cc(NC3CC3)n2n1)c1cccnc1 | 2.91 µM (active) | 
Cc1cc2sc(NC(=O)Cc3ccccc3)nc2cc1Cl | inactive | 
C[C@@]12C(=O)N(c3ccc(C(=O)Nc4cccc5cccnc45)cc3)C(=O)[C@@H]1[C@@H]1C=C[C@H]2C1 | inactive | 
CN(C)N(C)C(=O)[C@@]1(Cc2ccccc2)CCCN(C(=O)[C@@H](Cc2c[nH]c3ccccc23)NC(=O)C(C)(C)N)C1 | inactive | 
Nc1ncnc2c1nc(Cl)n2C1OC2COP(=O)(O)OC2C1O (stereo not given) | 1.46 µM (active) | 
Cc1cc(C(=O)Nc2cc(Nc3ccc4c(/C=C/c5ccccn5)n[nH]c4c3)ccc2F)n(C)n1 | 18.4 µM (active) | 
O=C(Nc1ccccc1Cl)c1cnc2ccc(C3CCNCC3)cn12 | inactive | 
